ChEMBL document CHEMBL1157539, “Thousands of chemical starting points for antimalarial lead identification” (Nature, 2010)

Tests used:
Assay type in all cases: functional
[1] = test system: Plasmodium falciparum; experiment: GSK_TCMDC: Inhibition of Plasmodium falciparum 3D7 in whole red blood cells, using parasite LDH activity as an index of growth. Test compounds present at 2uM
[2] = test system: Plasmodium falciparum; experiment: GSK_TCMDC: Inhibition of Plasmodium falciparum Dd2 in whole red blood cells, using parasite LDH activity as an index of growth. Test compounds present at 2uM
[3] = test system: HepG2; experiment: GSK_TCMDC: Percent inhibition of human HepG2 cell line. Test compounds present at 10uM.

| SMILES | Inhibition [1] [%] | Inhibition [2] [%] | Inhibition [3] [%] |
| --- | --- | --- | --- |
| CN1CCN(c2ccc(-c3cccc(NC(=O)c4cccc([N+](=O)[O-])c4)c3)nn2)CC1 | 99 | 35 | 21 |
| COc1cccc(C(=O)NCc2nnc(S)n2-c2ccc(Cl)c(Cl)c2)c1 | 100 | 100 | 0 |
| O=C(Nc1cccc(-c2cccc(-c3nc4ccccc4[nH]3)c2)c1)c1ccncc1 | 99 | 38 | 27 |
| COc1cc(C(=O)NCCCN2CCN(c3cccc(Cl)c3)CC2)ccc1-c1cc2cc(Cl)c(Cl)cc2[nH]1 | 100 | 86 | 35 |
| CN(C)Cc1c(O)ccc2[nH]c(-c3cccc(F)c3)nc12 | 99 | 71 | 9 |
| CNCCNCc1cccc(-c2cccc(-c3nc4cc(F)ccc4[nH]3)c2)c1.O=C(O)C(F)(F)F | 98 | 15 | 20 |
| OC(CNCc1cccc(Oc2ccc(Cl)cc2)c1)c1cc(C(F)(F)F)cc(C(F)(F)F)c1 (stereo not given) | 99 | 100 | 0 |
| CCCCCN1CCCN(Cc2cccc(NC(=O)c3ccc(Cl)c(Cl)c3)c2)CC1.O=C(O)C(F)(F)F | 89 | 28 | 30 |
| C[C@@H](CC1CCCCC1)OC(=O)N(C)[C@H]1CCN(C#N)C1 | 84 | 62 | 4 |
| Cc1cccc2[nH]c(-c3cc(-c4cn[nH]c4)cnc3N)nc12 | 100 | 93 | 37 |
| O=C(O)C(F)(F)F.c1cc(CNCC2CCCO2)cc(-c2ccc(-c3nc4ccccc4[nH]3)s2)c1 (stereo not given) | 95 | 30 | 8 |
| NCCC(=O)Nc1ccc(-c2cnc3[nH]cc(-c4ccc(C(=O)O)cc4)c3c2)cn1.O=C(O)C(F)(F)F | 99 | 67 | 0 |
| CCOc1ccc2c(N/N=C/c3cccc([N+](=O)[O-])c3)cc(C)nc2c1 | 100 | 97 | 4 |
| O=C(NCCCCN1CCC2c3cccc(O)c3CCC21)c1ccc(-c2ccccc2)cc1 (stereo not given) | 81 | 50 | 23 |
| CCCN(CCC)CCCCC(C)Nc1c2ccc(Cl)cc2nc2ccc(OC)cc12.Cl (stereo not given) | 100 | 100 | 42 |
| Cc1cccc2nc(-c3ccc(-c4ccc(CNCCN5CCNCC5)cc4)s3)[nH]c12.O=C(O)C(F)(F)F | 88 | 0 | 30 |
| Cn1cccc1C(=O)Nc1cccc(-c2nn3ccccc3c2-c2ccnc(Nc3ccc4c(c3)OCCO4)n2)c1 | 95 | 27 | 12 |
| O=S(=O)(c1ccc(Oc2ccccc2)cc1)N(CCC(O)(C(F)(F)F)C(F)(F)F)Cc1cccc(O)c1 | 100 | 99 | 0 |
| CCCCCCN1CCC(NCc2ccc(OCCN3CCCC3)cc2)CC1.O=C(O)C(F)(F)F | 100 | 93 | 23 |
| Cl.NC1CCN(CCc2ccc(NS(=O)(=O)c3ccc(-c4ccccc4)cc3)cc2)CC1 | 100 | 19 | 17 |

| SMILES | Inhibition [1] [%] | Inhibition [2] [%] | Inhibition [3] [%] |
| --- | --- | --- | --- |
| Cc1ccc(CN2CCN(c3cc4c(cc3Cl)CCN4C(=O)Cc3ccc(Cl)c(NC(=O)Nc4cccc(C#N)c4)c3)CC2)cc1 | 92 | 29 | 3 |
| Cc1cc(=O)c(-c2ccc(Oc3ccc(Cl)cc3Cl)cc2)c(C)[nH]1 | 93 | 73 | 0 |
| CC1CN(c2cnn(C/C=C/c3ccc(NC(=O)c4ccc(Cl)cc4)cc3)c(=O)c2Cl)CC(C)N1.O=C(O)C(F)(F)F (stereo not given) | 88 | 82 | 25 |
| CS(=O)(=O)CCNCc1nc(-c2ccc3ncnc(Nc4ccc(OCc5ccccc5)c(Cl)c4)c3c2)cs1.Cl | 99 | 55 | 13 |
| O=C(Nc1cccc(CN2CCCN(Cc3ccc(O)cc3)CC2)c1)c1cccc(F)c1.O=C(O)C(F)(F)F | 92 | 4 | 22 |
| COc1ccc(Nc2nccc(N3CCC(NC(=O)Nc4cccc(OC)c4)C3)n2)cc1 (stereo not given) | 99 | 48 | 23 |
| O=C(O)C(F)(F)F.O=S(=O)(NCCN1CCCC1)c1ccc(-c2ccc(CNCc3ccccc3)cc2)s1 | 94 | 17 | 34 |
| COc1cc(NC(=O)Nc2ccc([N+](=O)[O-])cc2OC)c(OC)cc1Cl | 87 | 6 | 38 |
| O=C(NCC1CC1)C1Cc2c([nH]c3ccc(Br)cc23)C2(CCN(CCc3ccccc3)CC2)N1 (stereo not given) | 88 | 25 | 14 |
| CN(C)CCC1CCCc2ccc(NC(=O)Nc3cccc(Cl)c3Cl)cc21.Cl (stereo not given) | 93 | 11 | 44 |
| Cc1ccc2[nH]cc(/C=C/C(=O)NC3CCC(CCN4CCc5ccc(C#N)cc5CC4)CC3)c2c1.Cl (stereo not given) | 93 | 49 | 11 |
| Cl.O=C(/C=C/c1ccccc1F)NC1CCC(CCN2CCc3ccc(-c4cccnc4)cc3CC2)CC1 (stereo not given) | 92 | 5 | 34 |
| Cc1ccccc1Nc1cc(Nc2ccccc2C)c2ccccc2n1 | 96 | 93 | 28 |
| CN1CCN(CCCN(C(=O)Nc2cc(C(F)(F)F)cc(C(F)(F)F)c2)c2ccccc2Cc2ccccc2)CC1 | 89 | 92 | 35 |
| Cc1cc(N2CCCC2)nc(Nc2ccc(NC(=O)c3ccccc3F)cc2)n1 | 98 | 44 | 36 |
| Cc1cnc(NC(=O)c2cn(-c3ccccc3)nc2-c2cccs2)s1 | 91 | 1 | 0 |
| C[C@@H](COc1ccccc1)NCC(O)c1ccc([N+](=O)[O-])c(OCc2ccccc2)c1 (stereo not given in full) | 93 | 64 | 5 |
| CCCN(CCC)C(=O)c1cc(C(=O)N[C@@H](Cc2ccccc2)[C@H](O)CNCc2cccc(OC)c2)cc(N2CCCCS2(=O)=O)c1 | 97 | 99 | 0 |
| Cc1nc(-c2nc(N3CCC(O)CC3)ncc2-c2ccsc2)sc1C | 83 | 35 | 6 |
| Cc1cccc2nc(-c3ccc(-c4cccc(CN5CCN(c6ccncc6)CC5)c4)s3)[nH]c12.O=C(O)C(F)(F)F | 100 | 99 | 48 |

| SMILES | Inhibition [1] [%] | Inhibition [2] [%] | Inhibition [3] [%] |
| --- | --- | --- | --- |
| O=C(NCCCCN1CCC(c2cccc3ccccc23)CC1)c1ccc(-c2ccc(C(F)(F)F)cn2)cc1 | 91 | 36 | 31 |
| O=C(Cc1ccccn1)Nc1cccc(-c2cccc(-c3nc4cc(C(F)(F)F)ccc4[nH]3)c2)c1 | 95 | 22 | 26 |
| O=C(Nc1ccc(F)c(C(F)(F)F)c1)N[C@H]1CCN(CCCCCNC(=O)C2CC2c2ccc(Cl)c(Cl)c2)C1 (stereo not given in full) | 90 | 0 | 46 |
| CCN1CCN(c2cc(C)c3cc(NC(=O)c4ccc(OC)c([N+](=O)[O-])c4)ccc3n2)CC1 | 100 | 93 | 25 |
| CN1CCN(c2cc(-c3cccc(C(F)(F)F)c3)nc(-c3ccncc3)n2)CC1 | 100 | 98 | 38 |
| Cl.O=C(Nc1ccc(Cl)cc1)Nc1cccc(-c2cc(CNCCc3ccccc3)oc2-c2ccncc2)c1 | 100 | 92 | 40 |
| Cc1cc(O)c(-c2cc(C(=O)Nc3cccnc3)[nH]n2)cc1C | 97 | 97 | 12 |
| CC(C)N(C(=O)CSc1nc2cc(Cl)ccc2c(=O)n1Cc1ccccc1)C(C)C | 100 | 97 | 0 |
| O=C(Nc1ccc(Cn2ncc(N3CCCNCC3)c(Cl)c2=O)cc1)Nc1cccc(C(F)(F)F)c1.O=C(O)C(F)(F)F | 100 | 30 | 20 |
| COc1ccc(CCN(C)CCCN2CCC(NC(=O)c3cccc4c(=O)c5ccccc5[nH]c34)CC2)cc1OC.O=C(O)C(=O)O | 99 | 72 | 19 |
| Cl.Nc1c2c(nc3ccc(NC(=O)c4ccc([N+](=O)[O-])cc4)cc13)CCCC2 | 100 | 72 | 19 |
| CC1Cc2ccccc2N1S(=O)(=O)c1cc(OCC(F)(F)F)ccc1OCC(F)(F)F (stereo not given) | 96 | 95 | 10 |
| COC(=O)C(Cc1ccccc1)NC(=O)NC1CCN(c2ccnc(Nc3ccc(F)cc3)n2)C1 (stereo not given) | 90 | 14 | 0 |
| OC(CN1CCN(Cc2ccccc2)CC1)Cn1c(-c2ccccc2)c(-c2ccccc2)c2ccccc21 (stereo not given) | 98 | 97 | 0 |
| COc1c(C2CCN(CCCCNC(=O)C=Cc3cc4cc(Cl)ccc4o3)CC2)ccc2c1CCCC2 | 87 | 19 | 33 |
| CC(C)C1C(=O)N(S(C)(=O)=O)C2CCN(C(=O)c3ccc(CN4CCCCC4)c([N+](=O)[O-])c3)C12.Cl (stereo not given) | 100 | 100 | 10 |
| Cc1ccc2[nH]c(C)cc(=NN=Cc3cccc(Cl)c3)c2c1 | 100 | 98 | 12 |
| COc1ccc(NC(=O)NC2CCN(c3ccnc4cc(Cl)ccc34)CC2)cc1.O=C(O)C(F)(F)F | 83 | 64 | 5 |
| CC1CN(CCCn2c3ccccc3c3ccc(C(=O)CCCN(C)C)cc32)CC(C)N1.Cl (stereo not given) | 100 | 6 | 26 |
| NCc1ccc(CNCc2ccc(-c3ccc(-c4nc5cc(C(F)(F)F)ccc5[nH]4)s3)cc2)cc1.O=C(O)C(F)(F)F | 95 | 92 | 34 |
